Percent Effect data for 55 compounds are collected here from ChEMBL document CHEMBL3988442, “University of Dundee, Small-Polar-MMV Screening Library” (2021).

Among all 69,000 compounds or so, about 420 (0.61%) showed an effect of 50% or more. What follows is part of a selection rich in strong results, with near analogues and random picks from the rest.

This assay concerns the target T1, Histidine--tRNA ligase (Leishmania infantum) (UniProt A4I591).
T1 sequence (whole entry): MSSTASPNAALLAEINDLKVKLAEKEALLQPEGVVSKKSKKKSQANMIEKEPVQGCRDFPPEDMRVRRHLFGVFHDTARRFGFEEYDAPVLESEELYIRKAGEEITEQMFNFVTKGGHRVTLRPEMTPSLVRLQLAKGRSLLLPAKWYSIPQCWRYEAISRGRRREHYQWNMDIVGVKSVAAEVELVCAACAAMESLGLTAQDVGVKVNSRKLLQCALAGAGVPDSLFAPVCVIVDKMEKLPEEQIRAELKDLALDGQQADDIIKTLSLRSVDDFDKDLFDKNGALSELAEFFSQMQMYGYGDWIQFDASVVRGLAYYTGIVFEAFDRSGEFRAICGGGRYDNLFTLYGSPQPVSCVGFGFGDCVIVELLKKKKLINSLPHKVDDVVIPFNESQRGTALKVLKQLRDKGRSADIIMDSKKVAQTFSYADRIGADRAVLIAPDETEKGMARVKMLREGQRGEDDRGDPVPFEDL
The experiment in a line: Leishmania infantum Histidine tRNA synthetase (LdHisRS). It is filed as functional. Set-up: scale not given: in the data most compounds retested in dose-response had high values. The note with it: 30 µM.
As to `CN(C)CCn1c(=O)oc2ccc(NC(=O)C3CCCO3)cc21` (stereo not given), the Percent Effect is 53.4%.

As to `O=C(c1cc(-c2ccco2)nc2c(Cl)cccc12)N1C[C@H]2CNC[C@H]2C1`, the Percent Effect is 53.3%.

`CN(C)C(=O)N1C[C@@H]2CC[C@H](C1)N(Cc1nnc(-c3ccco3)o1)C2`: the Percent Effect turned out to be -9.89%.

Consider `Cc1n[nH]c(CN2CCN(Cc3ccccc3)[C@@H]3CS(=O)(=O)C[C@@H]32)n1`, for which the Percent Effect is 32%.

`COc1ccccc1CN(C)C(=O)CN1CC(n2nc(C)cc2C)C1`: the Percent Effect is 40.2%.

On to `COCC(C)NC(=O)c1cncc(Br)c1` (stereo not given), for which the Percent Effect turned out to be 19.2%.

As for `CS(=O)(=O)NCC1CCCN(C(=O)Nc2cccc3ccccc23)C1` (stereo not given), the Percent Effect turned out to be 33%.

Consider `O=c1c(C(F)(F)F)cccn1Cc1nnc(-c2cccnc2)o1`, for which the Percent Effect was found to be 11.5%.

For the compound `CCC(=O)N(C)Cc1cccc(OC(C)C)c1`, the Percent Effect was 4.46%.

Turning to `O=c1c2cnc(N3CCOCC3)nc2ccn1-c1ccccc1`, the Percent Effect was found to be 50%.

Consider `Cc1nc(N)cc(N2CCCC(COc3cccc(F)c3)C2)n1` (stereo not given), for which the Percent Effect is 24.1%.

With `COc1ccc(NC(=O)Cn2nc(C)c(C)cc2=O)cc1OC`, the Percent Effect was 7.69%.

Consider `CC(C)c1nnc(NC(=O)N2CCN(C)CC2c2ccccc2)s1` (stereo not given), for which the Percent Effect was determined as 4.17%.

Regarding `Cc1ccc(OCC(=O)N2C[C@@H]3CN(C)CCO[C@@H]3C2)cc1`, the Percent Effect turned out to be 5.17%.

For the compound `CN(C(=O)c1ccccn1)c1nc2c(s1)CCc1c-2cnn1C`, the Percent Effect was 103%.

In the case of `CN1C[C@@H]2CC[C@H](CC1=O)N2C(=O)c1cc2ccccc2[nH]c1=O`, the Percent Effect worked out at 19.5%.

For the compound `N#Cc1cccc(CNCCC(=O)N2CCc3sccc3C2)c1`, the Percent Effect amounted to 5.38%.

On to `NC1CCN(C2CCN(c3ccc(-c4ccco4)cc3)CC2)CC1`, for which the Percent Effect was 54.8%.

For `CCOc1c(CNCCCn2ccnc2)cc(Cl)cc1OC`, the Percent Effect came out at 10%.

Turning to `CN1CCN(Cc2cccc(NCc3cc[nH]n3)c2)CC1`, the Percent Effect turned out to be 12.3%.

As for `Cc1ccc(C(=O)N2C[C@@H]3COC[C@]3(COc3cccnc3)C2)cn1`, the Percent Effect was found to be 7.52%.

As to `COc1ccc(C(NCc2cccc(C#N)c2)C2CC2)cc1` (stereo not given), the Percent Effect is 3.8%.

For `Cc1cccc(CN2C[C@H]3OC(=O)N(CCCN4CCOCC4)[C@H]3C2)n1`, the Percent Effect was found to be 22.3%.

With `O=C1CC(c2ccc(C(=O)O)cc2)c2ncn(-c3cccnc3)c2N1` (stereo not given), the Percent Effect was 30%.

In the case of `NCCc1cccc(CN2CCN(c3cccc(Cl)c3)C(=O)C2)c1`, the Percent Effect was 14.8%.

Take `C[C@@H]1C[C@H]2CN(C(=O)c3ccncn3)C[C@H]2O1`: the Percent Effect was found to be -2.56%.

Take `CC(C)CC(=O)N1CC[C@H]2N(C)CC[C@@]2(C(=O)Nc2cccnc2)CC1`: the Percent Effect amounted to 11.7%.

With `Cc1ccncc1NC(=O)C1CSc2ncc(C)c(=O)n2C1` (stereo not given), the Percent Effect was found to be 15.4%.

With `CC/N=c1/c(NC(=O)NCCOC)c(O)oc2ccccc12`, the Percent Effect turned out to be 12.4%.

`NC[C@H]1CC[C@H](C(NC(=O)c2ccccc2)c2ccccn2)CC1` (stereo not given in full): the Percent Effect came to 22.9%.

In the case of `COc1ccc(NC(=O)N(C)Cc2ccco2)cn1`, the Percent Effect came out at 16%.

Take `Cn1nc2c(cc1=O)CN(c1ncnc3sccc13)CC2`: the Percent Effect came out at 100%.

`COc1ccc(C2CC(=O)Nc3nc(N4CCOCC4)sc32)c(OC)c1` (stereo not given): the Percent Effect was determined as 115%.

As to `COC(=O)N1CCCN(C(=O)c2cccc3cccnc23)CC1`, the Percent Effect stood at 8.26%.

On to `Cc1cccc(CN2C(=O)CO[C@@H]3CN(Cc4cnn(C)c4)C[C@H]32)c1`, for which the Percent Effect is 23.1%.

As for `O=C([C@@H]1COC[C@H]2CN(C3CCOCC3)C[C@H]21)N1CCOCC1`, the Percent Effect was 30.6%.

On to `O=C1CC[C@]2(CC[C@@H](NC3CCOCC3)CC2)N1Cc1ccccc1`, for which the Percent Effect is 7.77%.

For the compound `CN1CCN(c2ccccc2NC(=O)NCCc2ccc(O)cc2)CC1`, the Percent Effect amounted to 21.5%.

On to `CC(C)NC(=O)N1CCC(c2nnc3n2CCNC3)CC1`, for which the Percent Effect came to 74.5%.

`Cc1ncsc1CN1C[C@@H]2COC[C@]2(C(=O)NC2CC(F)(F)C2)C1`: the Percent Effect amounted to 20%.

Take `N#Cc1ccc(OC[C@]23COC[C@H]2CN(c2ncccn2)C3)nc1`: the Percent Effect was found to be 5.56%.

Regarding `COc1cc(N2C[C@@H]3COC[C@]3(C(=O)NCc3ccccn3)C2)ncn1`, the Percent Effect came out at 5.26%.

In the case of `CC(O)CNC(=O)NCc1ccc(N2CCNC(=O)C2)cc1` (stereo not given), the Percent Effect turned out to be 49.3%.

`CN(C)c1ncc(-c2c(-c3ccccc3)ncn2C(CO)C(=O)O)cn1` (stereo not given): the Percent Effect was 72.8%.

Regarding `CCn1nc2c(cc1=O)CN(Cc1nc(CCOC)no1)CC2`, the Percent Effect was 23.4%.

For `Cc1nc([C@@H]2C[C@@H]3CCN(C(=O)Cc4cccc(F)c4)C[C@H]3O2)no1`, the Percent Effect came out at 9.09%.

As for `COc1ccccc1C(=O)NC(c1ccccn1)[C@H]1CC[C@H](CN)CC1` (stereo not given in full), the Percent Effect was found to be 88.4%.

Turning to `CCc1cnc(CN(C)C(C)C(=O)N2CCc3ccccc3C2)s1` (stereo not given), the Percent Effect came out at 9.09%.

In the case of `Cc1cnc(N2CC[C@@]3(O)CCCC[C@H]3C2)nc1-c1ccnn1C`, the Percent Effect was found to be -3.33%.

In the case of `COCC(O)CNc1cncc(Br)c1` (stereo not given), the Percent Effect amounted to 60.3%.

For the compound `O=C(Cc1ccsc1)N1C[C@@H]2COC[C@]2(COc2cccnc2)C1`, the Percent Effect was determined as 15.4%.

Take `NCc1ccnc(Oc2ccccc2)c1`: the Percent Effect stood at 59%.

Take `Cc1cc2n(n1)CCN(c1nc(N(C)C)nc3c1CCNC3)C2`: the Percent Effect turned out to be 36.7%.

Consider `NC(=O)C1=NN2C(=NS(=O)(=O)c3ccccc32)N1`, for which the Percent Effect was 14.8%.

In the case of `Cc1ccc(NC2CCN(C(=O)c3c(C)noc3C)CC2)nn1`, the Percent Effect was found to be 28%.
